Assay results: article PMC4336329 (PLoS ONE, 2015)
Hit rate of the full screen: of about 310,000 compounds, about 14,000 (4.5%) showed an effect of 50% or more. Effects have a minus sign here. This is one part of a sample in which strong results are shown more often than they occur.

biological target: human ether-à-go-go-related gene (hERG) potassium channel (human, UniProt Q12809); test: primary screen, population patch clamp on CHO cells stably expressing hERG; higher = less effect of the substance
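Also: peak tail current of the secondary pulse compared with the same well before compound.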

human ether-à-go-go-related gene (hERG) potassium channel, sequence (Q12809 whole entry, looked up): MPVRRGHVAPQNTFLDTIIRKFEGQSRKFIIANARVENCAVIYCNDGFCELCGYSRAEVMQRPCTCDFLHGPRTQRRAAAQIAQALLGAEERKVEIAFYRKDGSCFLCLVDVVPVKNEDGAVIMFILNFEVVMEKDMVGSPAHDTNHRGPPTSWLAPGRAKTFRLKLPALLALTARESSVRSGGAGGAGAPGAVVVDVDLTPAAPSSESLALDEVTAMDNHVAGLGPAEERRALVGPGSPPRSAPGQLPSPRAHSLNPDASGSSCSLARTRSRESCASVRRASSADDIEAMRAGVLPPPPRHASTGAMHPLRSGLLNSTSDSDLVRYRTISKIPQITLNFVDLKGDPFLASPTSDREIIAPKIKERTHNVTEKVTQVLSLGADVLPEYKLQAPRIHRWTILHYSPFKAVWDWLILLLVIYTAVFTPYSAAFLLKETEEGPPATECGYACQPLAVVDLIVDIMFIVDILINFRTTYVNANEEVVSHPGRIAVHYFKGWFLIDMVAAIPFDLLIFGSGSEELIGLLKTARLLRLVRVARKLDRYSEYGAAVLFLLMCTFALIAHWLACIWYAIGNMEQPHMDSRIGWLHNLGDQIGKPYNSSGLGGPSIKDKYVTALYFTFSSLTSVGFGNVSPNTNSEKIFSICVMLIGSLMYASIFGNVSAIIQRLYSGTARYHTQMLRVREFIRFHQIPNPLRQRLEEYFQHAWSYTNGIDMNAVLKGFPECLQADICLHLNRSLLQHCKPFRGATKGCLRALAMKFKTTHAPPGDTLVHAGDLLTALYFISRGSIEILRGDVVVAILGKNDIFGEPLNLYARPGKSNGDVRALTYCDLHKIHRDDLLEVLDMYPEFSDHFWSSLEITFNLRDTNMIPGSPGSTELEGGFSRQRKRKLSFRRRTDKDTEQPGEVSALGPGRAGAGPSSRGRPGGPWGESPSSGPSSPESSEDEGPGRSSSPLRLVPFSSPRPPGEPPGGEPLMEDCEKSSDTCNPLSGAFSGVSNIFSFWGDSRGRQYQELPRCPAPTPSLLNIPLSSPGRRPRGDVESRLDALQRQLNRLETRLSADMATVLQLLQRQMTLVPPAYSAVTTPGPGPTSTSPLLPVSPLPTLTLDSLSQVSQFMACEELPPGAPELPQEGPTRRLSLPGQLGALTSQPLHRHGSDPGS

Compound	hERG current change (%, negative = inhibition) at 10uM [%]
Cn1cc([N+](=O)[O-])c(C(=O)Nc2ccc3c(c2)OCCO3)n1	5.3
COc1ccc(N=Cc2c(O)n(-c3ccc(OC)cc3)c(=O)c3ccccc23)cc1	15.2
COC(=O)/C(=C\Nc1ccc(Cl)cc1Cl)NC(=O)c1ccc(OC)cc1	5.27
CSc1ncccc1C(=O)Nc1ccc(S(=O)(=O)NC2=NCCCCC2)cc1	7.85
O=C1CC(N(C(=O)c2ccco2)c2cccc(Cl)c2)C(=O)N1c1cccc(Cl)c1 (stereo not shown)	-19.7
CC1CCCCN1CCn1c(=S)[nH]c2cc3c(cc2c1=O)OCO3 (stereo not shown)	-29
CCOC(=O)c1c(C)n(C)c2cc(Br)c(C)cc12	23.3
O=c1cc(-c2ccccc2)cc(-c2ccccc2)n1CCO	-21.5
O=C(NC1CCCc2ccccc21)c1ccc(Br)cc1 (stereo not shown)	-7.78
CN1CCN(c2ccc(NC(=O)c3ccc([N+](=O)[O-])o3)cc2Cl)CC1	-57.3
Cc1ccccc1C(=O)NC1CCN(Cc2nnnn2CCc2ccccc2)CC1	-8.14
Cc1cc(NC(=S)N(CCCN2CCN(C)CC2)Cc2ccco2)ccc1Cl	-68.2
COc1ccccc1-n1cnc2c(c1=O)c1nc3ccccc3nc1n2-c1ccc(C)cc1	-19.7
Nc1ccc(-c2cc(N)n(-c3ccccc3)n2)cc1	0.669
CCOC(=O)c1oc2ccccc2c1NC(=O)COc1cccc(OC)c1	10.4
Cc1cc(OC(C)C)c2c(-c3ccccc3)cc(=O)oc2c1	16.2
Cc1c(CCOC(=O)c2cc([N+](=O)[O-])cc([N+](=O)[O-])c2)sc[n+]1CC(=O)c1ccc(Br)cc1.[Br-]	-40.7
COc1ccc2c(c1)C(=O)N(c1ccc(C)cc1C)C(=O)C2	7.6
COc1ccc2[nH]c3c(NCCCOC(C)C)ncnc3c2c1	9.68
Clc1ccccc1CN1CCN(c2cccc3[nH]ccc23)CC1	3.09
CC(=O)Nc1cc(C(=O)O)ccc1S(=O)(=O)c1ccc(C)cc1	6.18
COc1cccc(-n2cc(CNC(=O)C3CCC(=O)N(C4CC4)C3)cn2)c1 (stereo not shown)	-11

Compound	hERG current change (%, negative = inhibition) at 10uM [%]
Cc1ccc2[nH]c(=O)c(CN(CCCN(C)C)C(=O)Nc3ccc(F)cc3)cc2c1	-70.7
CN(C)S(=O)(=O)N1CCN(CC(=O)Nc2cc(Cl)ccc2Cl)CC1	-50.8
COc1cccc(CC(=O)OC(C)C(=O)Nc2ccc(Cl)cn2)c1 (stereo not shown)	-23.9
Cc1nc(C)c(-c2ccc(SCc3ccccc3F)nn2)s1	4.94
Cl.O=C(CNCc1cccs1)Nc1ccc(S(=O)(=O)N2CCCCC2)cc1	-70.9
CC(=O)c1ccc(OCC(=O)N2CCCC(N3CCN(c4ccccc4C)CC3)C2)cc1 (stereo not shown)	-75.2
Cl.c1ccc2c(N3CCOCC3)c3c(nc2c1)CCC3	-35.2
COc1ccccc1CCNCc1ccc(OC)c(OCc2ccccc2)c1	-71.9
c1ccc2[nH]c(SCc3cscn3)nc2c1	2.76
O=C(CN1CCC(C(=O)c2ccc(Cl)cc2)CC1)Nc1ccc2c(c1)OCCO2	-44.9
N#CC(C#N)=Cc1ccc(N2CCOCC2)cc1	-10.7
O=C(NCC(c1cccs1)N1CCOCC1)c1cc(-c2ccccn2)nc2ccccc12 (stereo not shown)	-23
CC(C)N(CCc1ccncc1)C(=S)Nc1ccc(F)c(Cl)c1	-71.7
Cc1cccc(-n2[nH]c3c4c(ccc3c2=O)C(=O)c2ccccc2C4=O)c1	4.95
Cn1c(CN2CCOCC2)nc2cc(NC(=O)c3ccccc3Cl)ccc21	-10.4
O=C(Nc1ccccc1)N1CCN(Cc2ccccc2)CC1.O=C(O)C(=O)O	11.9
CN(c1ccc(O)cc1)S(=O)(=O)c1ccc2ccccc2c1	-12.8
O=S(=O)(c1ccc(SCc2ccccc2)nc1)N1CCCCC1	4.03
Cc1ccc(N2C(=O)CC(=O)NC2=O)cc1	-16.9
CC1(C)OC(=O)N(c2ccccc2)C12C=Cc1cc(Br)ccc1O2 (stereo not shown)	-14.4
N#Cc1ccsc1NC(=O)CN1CCCCCC1	-3.42
CC(NC(=O)Nc1nnc(C(F)(F)F)s1)(C(F)(F)F)C(F)(F)F	-7.61

Compound	hERG current change (%, negative = inhibition) at 10uM [%]
CCN1CCN(Cc2cc(C(C)(C)C)c(O)c(C(C)(C)C)c2)CC1	-26.5
CC1CCN(c2c(NCC3CCC(C(=O)NCCc4ccc(Cl)cc4)CC3)c(=O)c2=O)CC1 (stereo not shown)	-3.81
COc1ccc2cc(C(=O)/C=C/c3cc(OC)c(O)c(OC)c3)ccc2c1	8.79
O=C1CN(c2ccc(Cl)cc2)C2(CCCCC2)S1	4.49
Cc1cccn2c(=O)c3cc(C(=O)N4CCN(Cc5ccccc5)CC4)sc3nc12	-79.7
c1ccc(N2CCN(Cc3ccc4c(c3)OCO4)CC2)nc1	-8.79
Brc1ccccc1OCCCCCN1CCCC1	-33.9
CCCS(=O)(=O)N1CCC(C(=O)NCCN2CCCC2)CC1	-7.65
CCOC(=O)c1c(C)nc(-c2ccccc2)nc1N	7.25
Cc1ccccc1SCC(=O)OCC(=O)Nc1ccc(N(C)C)cc1	10.4
Cc1c(C(=O)Nc2c(C)n(C)n(-c3ccccc3)c2=O)oc2ccccc12	15.8
Fc1ccc(CNCc2cccc(Br)c2)cc1	13.9
Cc1cccc(OC(C)C(=O)Nc2nccs2)c1 (stereo not shown)	8.8
Cc1ccc(S(=O)(=O)N(C)c2ccc(OC(=O)CN3C(=O)NC4(CCCC4)C3=O)cc2)cc1C	9.26
Cc1nc2c(-c3ccc(F)cc3)c(C)nn2c(C)c1CCC(=O)N1CCN(c2ccc(F)cc2)CC1	-74.6
C#Cc1ccc([C@H]2C=C(C(=O)N3CCN(Cc4ccccc4)CC3)O[C@@H](OCc3ccc(CO)cc3)C2)cc1	-13.3
COc1cccc(-n2cc(C(=O)NCCCOC(C)C)c3ccccc3c2=O)c1	-6.95
Cc1cc(C)n2nc(CC(=O)NCc3ccc(F)cc3)nc2n1	-0.0725
CC(C)(C)c1ccc2c(c1)OC(C(=O)N/N=C/c1ccc([N+](=O)[O-])o1)CO2 (stereo not shown)	-39.2
COCC(=O)NC1CC(C)(C)Cc2c1cnn2-c1ccc(F)cc1 (stereo not shown)	-64.9
CN(C)CCN(CC1CCCN(Cc2ccccc2F)C1)C(=O)c1ccc(Cl)cc1 (stereo not shown)	-14
COc1ccc(N2CCN(Cc3nnnn3C3CCCCC3)CC2)cc1	6.34

Compound	hERG current change (%, negative = inhibition) at 10uM [%]
O=C(/C=C/c1ccco1)Nc1ccc(N2CCCC2)cc1	10.5
O=C(Nc1ccc(OCc2ccccc2Cl)cc1)c1cccnc1	1.02
O=C(NNC(=O)C1CC=CCC1)c1ccccc1O (stereo not shown)	-4.58
COc1ccc(C2=Nc3ccc(C)cc3C(c3ccccc3)N2CC(=O)NN)cc1 (stereo not shown)	-23.2
CN(C)CCCN(Cc1cc2cc3c(cc2[nH]c1=O)OCO3)C(=S)Nc1ccccc1	-36.6
COc1ccc(CNC(=O)C2CCN(C(=O)[C@@H]3Cc4ccccc4CN3)CC2)cc1	-24.8
CCc1cc(=O)oc2cc(C)c3c(C)coc3c12	16.3
C=CCOC(=O)/C(=C\c1cccc2ccccc12)NC(=O)c1ccccc1	-9.44
CS(=O)(=O)Nc1ccc(C2=NN(S(C)(=O)=O)C(c3cccs3)C2)cc1 (stereo not shown)	-49
Cc1nc2cc(F)ccc2n1C1CCN(Cc2nnnn2CCc2ccccc2)CC1.Cl	-65.7
N#Cc1ccc(S(=O)(=O)N2CCC(C(=O)N3CCN(Cc4ccc5c(c4)OCO5)CC3)CC2)cc1	-74.2
CCOC(=O)c1cccc(NC(=O)CCc2nnc3ccc(N4CCCCC4)nn23)c1	7.86
Cc1noc(C)c1COC(=O)/C=C/c1ccc(Cl)cc1	0.131
c1cc2c(cc1-c1[nH]ncc1CN1CC3C[C@@H]4CC1C[C@H](C3)C4)OCO2	-44.3
O=C(NCc1ccncc1)c1ccccc1Nc1ccc(SC(F)F)cc1	-63.9
CCCCCCCCN1[C@@H](CC(=O)O)c2cc(F)ccc2S1(=O)=O	7.81
COc1ccc(CCN2CCCC(CN(C)C(=O)c3ccoc3C)C2)cc1 (stereo not shown)	13.4
Cc1cc([N+](=O)[O-])nn1CC(=O)NCc1ccccc1	24.2
O=C(Nc1ccc2c(c1)OCCO2)C1CCCN(S(=O)(=O)Cc2ccccc2)C1 (stereo not shown)	-11
CN(C)CCCN(Cc1ccccc1)C(=S)Nc1ccc(SC(F)F)cc1	-75.1
CCOC(=O)N1C2=NC(C(=O)OC)=C(C(=O)OC)[C@@H]3N(C)c4ccc(OC)cc4[C@]23C[C@H]1C(=O)OC	6.52
O=C(/C=C/c1ccc(F)cc1)N1CCCc2ccccc21	-62.7
